From PubChem BioAssay AID2288 (National Center for Advancing Translational Sciences (NCATS), 2010)
The whole screen tested about 340,000 compounds, of which fewer than 10 were called active. Roughly 2% stayed inconclusive and do not appear here. The call rests on the fitted dose curve; in most records, active means well fitted curve in the direction sought with a large enough effect; inconclusive means small, poorly fitted or top-dose-only effect, or another doubt; inactive means no such curve, though single readings can be large or run the other way. These entries were drawn from the full list.

Experiment: qHTS Assay for Modulators of miRNAs and/orActivators of miR-21;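 further: % of control where 0% means no effect; miR-21 action dims this reporter so a rising signal means less miR-21 action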
Settings: HeLa miR-21 FLuc reporter, luciferase, 48 h; series mostly up to 38.3 µM; activity change, positive = activation: at the top concentration
Source text: MLSCN Grant: 1 R21 NS059478-01 Assay Provider: Qihong Huang, The Wistar Institute NCGC Assay Overview: MicroRNAs (miRNAs) are endogenously encoded small (~20-25 nucleotides), nonprotein-coding RNAs that are involved in post-transcriptional repression of target messenger RNAs (mRNAs) (Le and Hannon, 2004). Estimated to be involved in the regulation of 30% of all protein-coding mRNAs (Filipowicz et al., 2008), miRNAs play a significant role in many biological processes including cellular differentiation and tissue development (Ghildiyal and Zamore, 2009).
NCGC Assay Protocol Summary: Reagents: HeLa cells stably expressing firefly luciferase (FLuc) under the control of a CMV promoter (upstream) and a miR-21 binding sequence directly downstream of the gene. These cells endogenously express miR-21. Control compounds used were compound C3 (provided by collaborator), N6-phenyladenosine (MP Biomedicals, 0215379625), and DMSO. Assay Summary: 6uL of HeLa miR-21-FLuc cells in assay buffer (DMEM, Invitrogen #21063-029; 10% FBS, HyClone #SH30071.03) were dispensed at 2000cells/well (3.3 x 10^5 cells/mL) into Greiner solid-white TC-treated 1536-well plates using a Multidrop Combi (Thermo Fisher Scientific). Plates were incubated for one hour at 37 degree Celsius, 95% humidity, 5% CO2. These assay plates were then treated with 23nL of compound or DMSO using a Kalypsys pin tool, which allows for delivery of a 24-point titration of each compound to the assay plate, with a final compound concentration ranging from approximately 40uM to 5pM. Assay plates were then incubated for 48 hours. After incubation, plates were allowed to come to RT for one hour prior to delivery of 3uL of 3X luciferase detection reagent. After a 15 minute incubation to allow for cell lysis, luciferase activity was measured using a ViewLux CCD imager (PerkinElmer), with an average exposure time of 2-12 seconds. Keywords: NIH Roadmap, MLPCN, MLSMR, qHTS, miR-21, microRNA, firefly luciferase, FLuc.

Compound	activity change, positive = activation
CCOc1ccc(CCNC(=O)c2ccc3c(c2)sc2nc(-c4ccc(F)cc4)cn23)cc1OCC	1.62% (inactive)
Cc1cc(NC(=O)c2ccc(-c3ccc(Cl)cc3)o2)cc(-c2nc3ncccc3o2)c1O	2.05% (inactive)
O=C(CSc1oc(-c2ccco2)nc1S(=O)(=O)c1ccccc1)c1ccc(Cl)cc1	8.21% (inactive)
COc1cccc(CNC(=O)Cc2csc3nc(-c4ccccc4)cn23)c1	-0.468% (inactive)
Cc1ccc(NC(=O)c2ccc(CN3CC(=O)N4CCCCC4C3=O)cc2)c(Cl)c1 (stereo not given)	1.68% (inactive)
O=C(Cn1ncn2nc(-c3cccs3)cc2c1=O)NCc1cccc(Br)c1	-2.62% (inactive)
Cc1ccc(C)c(OCC(=O)Nc2sc3c(c2C#N)CCCC3)c1C	-1.24% (inactive)
COc1cccc(N2CCN(S(=O)(=O)c3cc(Br)cc4c3N(C(=O)C3CC3)CC4)CC2)c1	-0.588% (inactive)
CCNS(=O)(=O)c1cc(-c2nnc(Nc3cccc(C(F)(F)F)c3)c3ccccc23)ccc1C	-0.871% (inactive)
Cc1nn(-c2ccc(N3CCCCC3)nn2)c(C)c1CCC(=O)NCc1ccccc1F	18.3% (inactive)
CCOc1ccc(N(CC)C(=O)c2cc3c(=O)oc4ccccc4c3s2)cc1	-10.1% (inactive)
CCCN(CCC)S(=O)(=O)c1ccc(C(=O)Nc2sc3c(c2C(=O)OC)CCN(CC)C3)cc1	22.1% (inactive)
COC(=O)c1ccccc1NC(=O)c1cc(-c2ccccc2O)no1	5.97% (inactive)
COC(=O)CC1Oc2ccccc2-n2cc(-c3ccccc3)nc21 (stereo not given)	12.2% (inactive)
CCc1cc2c(cc3c(=O)n(CC(=O)N4CCN(c5cc(Cl)ccc5C)CC4)ncn32)s1	0.215% (inactive)
CCOC(=O)c1ccc(NC(=O)Cn2cc(S(=O)(=O)Cc3ccccc3F)c3ccccc32)cc1	-1.64% (inactive)
CCOC(=O)c1cnc2c(C)cc(C)cc2c1Nc1ccc(N2CCOCC2)cc1	-4.37% (inactive)
Cc1cccc(CNC(=O)c2cnc3sc(N4CCCCC4)nn3c2=O)c1	-1.19% (inactive)
Cc1nn(-c2ccc(N3CCCCC3)nn2)c(C)c1CCC(=O)NCc1ccc(F)cc1	-12.7% (inactive)
Cc1cccc(-n2ccnc2SCC(=O)Nc2cccc3ccccc23)c1C	5.86% (inactive)
CCOc1ccc(C(=O)c2cn(Cc3ccccc3OC)c3ccc(F)cc3c2=O)cc1	1.46% (inactive)
CCOC(=O)c1cccc(NC(=O)c2cc(CN3CCCC3)on2)c1	-64% (inactive)
O=C(Nc1ccc2nc(SCCOc3ccccc3Cl)sc2c1)c1ccco1	9% (inactive)
Cc1ccc2c(=O)cc(C(=O)Nc3sc4c(c3C(=O)NCc3cccnc3)CCCC4)oc2c1	1.15% (inactive)

Compound	activity change, positive = activation
Cc1ccc(CN2C(=O)SC(Nc3ccccc3)C2=O)cc1 (stereo not given)	2.92% (inactive)
O=C(CCS(=O)(=O)c1cc(Br)cc2c1N(C(=O)C1CC1)CC2)Nc1ccc(C(F)(F)F)cc1	-1.46% (inactive)
O=S(=O)(c1ccc(C2CCCCC2)cc1)N1CCN(c2ccc(Cl)c(Cl)c2)CC1	-2.63% (inactive)
O=C(NCCC1=CCCCC1)c1ccc2c(c1)N(Cc1ccccc1F)C(=O)c1ccccc1S2(=O)=O	5.95% (inactive)
CN(C)S(=O)(=O)c1ccc(C(=O)N(Cc2cccnc2)c2nc3c(F)cc(F)cc3s2)cc1	-11.5% (inactive)
CCNC(=O)Cn1nc(C)n2c(cc3c(OC)cccc32)c1=O	-0.737% (inactive)
CCn1cc(C(=O)N2CCN(c3cc(C)ccc3C)CC2)c(=O)c2cc(S(=O)(=O)N(C)C3CCCCC3)ccc21	0.0352% (inactive)
CCC(=O)N1CCc2cc(CNC(=O)Nc3ccccc3Cl)ccc21	-28.9% (inactive)
Cc1cc(C)c(NC(=O)c2cc3sc(Cl)cc3n2C)c(C)c1	0.326% (inactive)
COc1ccc(C(F)(F)F)cc1NC(=O)c1sc2nc(-c3cccs3)ccc2c1N	-11.7% (inactive)
Cc1cc2n(n1)C(c1cc(C(C)(C)C)c(O)cc1O)Nc1ccccc1-2 (stereo not given)	10.5% (inactive)
CCc1ccc(C2C(C(=O)Nc3ccccc3)=C(C)Nc3c(C(=O)Nc4ccc(C)cc4)cnn32)cc1 (stereo not given)	18.4% (inactive)
Cc1ccc(C)c(N2C(=O)N(Cc3c(F)cccc3Cl)c3ccccc3S2(=O)=O)c1	19.2% (inactive)
Clc1cccc(-n2ncc3c(NCCc4ccccc4)ncnc32)c1	-34% (inactive)
CCOc1ccc(N2CC(C)Cn3c2nc2c3c(=O)n(Cc3c(F)cccc3Cl)c(=O)n2C)cc1 (stereo not given)	-3.48% (inactive)
CCc1cc2c(cc3c(=O)n(CC(=O)N4CCN(c5cc(Cl)ccc5C)CC4)nc(CC)n32)s1	-0.281% (inactive)
COc1ccc(-n2ccnc(NCCc3ccc(Cl)cc3)c2=O)cc1OC	24.5% (inactive)
O=C1CCCc2cc(S(=O)(=O)N3CCCC(C(=O)NCc4ccccc4)C3)ccc2N1 (stereo not given)	7.69% (inactive)
CCOC(=O)c1c(NC(=O)c2cc(CC)on2)sc(C(C)=O)c1C	-1.99% (inactive)
CCOc1ccc(N(CC)C(=O)C2CCN(S(=O)(=O)c3cccc4nonc34)CC2)cc1	0.642% (inactive)
COc1ccccc1C1C(C(=O)N2CCCCC2)=C(C)Nc2nc3ccccc3n21 (stereo not given)	0.0662% (inactive)
O=C(Nc1c(-c2ccc(F)cc2)nc2ccccn12)c1cccc(F)c1	-1.07% (inactive)
O=C(CCn1c(=O)c2sccc2n(Cc2ccc(F)cc2)c1=O)NCc1ccc2c(c1)OCO2	0.239% (inactive)
COc1cc(OC)cc(-c2nc3nc(C)c(CCC(=O)Nc4ccccc4)c(C)n3n2)c1	-4.08% (inactive)

Compound	activity change, positive = activation
Cc1ccccc1-c1nc2scc(CCNC(=O)C(=O)Nc3ccc(F)cc3F)n2n1	0.0996% (inactive)
Cc1cccc2nc(-c3ccc(Cl)s3)c(Nc3ccc4c(c3)OCCO4)n12	-42.6% (inactive)
O=C(Cn1c(=O)n(Cc2ccccc2)c(=O)c2sc3ccccc3c21)Nc1ccccc1F	-6.8% (inactive)
COc1ccc(-c2cc(-c3ccccc3)nc3c2COc2ccc(Cl)cc2-3)cc1	-0.778% (inactive)
Cc1ccc(S(=O)(=O)c2nc(-c3cccs3)oc2N2CCCCC2)cc1	1.01% (inactive)
Cc1cccc(NC(=O)Cn2cc(S(=O)(=O)Cc3ccccc3Cl)c3ccccc32)c1	7.43% (inactive)
O=C(NC1CC(=O)N(c2ccc(F)cc2)C1)c1cccs1 (stereo not given)	-2.97% (inactive)
COc1ccc(Cl)cc1S(=O)(=O)N1CCC(c2ccncc2)CC1	12.3% (inactive)
CC(C)CC(NS(=O)(=O)c1ccc2c(c1)oc(=O)n2C)C(=O)NCc1ccccc1Cl (stereo not given)	-0.815% (inactive)
CCc1ccccc1NC(=O)CSc1nnc(-c2ccccc2)c(-c2ccccc2)n1	13.9% (inactive)
CCCc1nn2c(=O)cc(COC(=O)c3ccc(NC(=O)COc4ccc(F)cc4)cc3)nc2s1	-7.11% (inactive)
CCOc1ccccc1CNC(=O)c1ccc2c(c1)nc1n2CCC(C)C1 (stereo not given)	-0.912% (inactive)
COc1ccc2c(c1)C=C(C(=O)NCc1cc(Br)ccc1OC)CO2	4.49% (inactive)
CC(C)Cn1c(-c2ccc(S(=O)(=O)N3CCOCC3)cc2)csc1=Nc1cc(Cl)ccc1Cl	-1.77% (inactive)
O=C(Cc1ccc(Cl)cc1)NCC(c1cccs1)S(=O)(=O)c1ccc(Cl)cc1 (stereo not given)	14.4% (inactive)
COc1cc(OC)c(NC(=O)c2cnc(N3CCCC3)nc2C)cc1Cl	-8.6% (inactive)
Cc1ccc(C(=O)COC(=O)C(Cc2c[nH]c3ccccc23)NC(=O)c2ccc(Br)cc2)cc1 (stereo not given)	-3.65% (inactive)
Cc1cc(N2CCN(c3cccc(C(F)(F)F)c3)CC2)n2nc(-c3ccccc3)nc2n1	1.74% (inactive)
CCCNC(=O)c1ccc(Cn2c(SCC(N)=O)nc3ccccc3c2=O)cc1	-24.5% (inactive)
Cn1c(=O)c(C(=O)O)nn(-c2ccccc2)c1=O	3.23% (inactive)
Cc1ccc(OCC(=O)Nc2ccc(OCc3cc(=O)n4c(C)csc4n3)cc2)cc1C	-2.25% (inactive)
COc1cc(OC)c(NC(=O)c2c3c(nn2C)-c2ccccc2SC3)cc1Cl	1.84% (inactive)
COC(=O)c1ccccc1NC(=O)Cn1c(=O)n(-c2cccc(C(F)(F)F)c2)c(=O)c2c(C)c(C)sc21	0.641% (inactive)
Brc1ccc2c(c1)NC(c1cccnc1)=NC(c1ccccc1)=N2	-10.5% (inactive)

Compound	activity change, positive = activation
CCOC(=O)c1cc(-c2ccccc2)n(CCC(=O)Nc2ccccc2CC)c1C	-4.44% (inactive)
COc1ccccc1-c1nnc(C2CCN(C(=O)c3ccc(Cl)cc3)CC2)o1	-3.37% (inactive)
CCCCN(C)c1nnc(NC(=O)Nc2ccc(Br)c(C)c2)s1	-3.2% (inactive)
CCOC(=O)Cn1c(=O)n(C2CCCCC2)c2nc(-c3cccc(OC)c3)nc(C(N)=O)c21	-0.638% (inactive)
Cc1cc(C)c(NC(=O)CCc2c(C)nc3c(c(C)nn3C(C)(C)C)c2C)c(C)c1	4.5% (inactive)
O=C(NC1CC(=O)N(c2ccc(F)cc2)C1)c1ccc(S(=O)(=O)N2CCCC2)cc1 (stereo not given)	-5.5% (inactive)
Cc1ccc(-c2nnc(Nc3ccc(OCC(N)=O)cc3)c3ccccc23)cc1S(=O)(=O)NCC1CCCO1 (stereo not given)	-3.57% (inactive)
O=C(c1ccc(Br)cc1)N(Cc1cccs1)c1ccc(F)cc1	15.3% (inactive)
CC1=C(C(=O)OCC2CCCCC2)C(c2c(F)cccc2Cl)CC(=O)N1 (stereo not given)	-3.1% (inactive)
Cc1ccc(OCCSc2nc(C)c(Cc3ccccc3)c(=O)[nH]2)cc1	-0.304% (inactive)
CCOc1ccc(-c2cc(C)n3nc(C(=O)Nc4ccc(C)c(C)c4)cc3n2)cc1	-15.3% (inactive)
Cc1ccc2oc3c(c(=O)c2c1)C(c1ccc(O)cc1)N(Cc1ccc2c(c1)OCO2)C3=O (stereo not given)	0.711% (inactive)
COc1ccc(-c2cc(C(=O)Nc3sc4c(c3C(N)=O)CCCC4)no2)cc1	-12.6% (inactive)
COc1cccc(-c2cc(C(=O)Nc3ccc(C)cc3)[nH]n2)c1	-37.4% (inactive)
CCCCN(CC)CCCNC(=O)c1nn(C)c2c1CSc1ccccc1-2	-4.82% (inactive)
Cc1ccccc1CNC(=O)c1cccc(NC(=O)c2nsc3ccccc23)c1	-48.8% (inactive)
COc1cc(NC(=O)c2cc3ccc4cccnc4c3[nH]2)cc(OC)c1OC	1.22% (inactive)
Cc1nnc(NC(=O)CSc2nc3c([nH]c4ccccc43)c(=O)n2-c2cccc(Cl)c2)s1	-7.48% (inactive)
Cc1ccc2nc(COc3ccccc3NC(=O)Nc3ccc(F)c(Cl)c3)cc(=O)n2c1	-22.2% (inactive)
COc1ccc(-c2nc(Cn3c(=O)cc(C)c4c(C)nn(-c5ccccc5)c43)c(C)o2)c(OC)c1	-21% (inactive)
CCOCCCNC(=O)c1ccc2nc(CCc3ccccc3)oc2c1	-46.9% (inactive)
CCOc1cc(CNC(=O)c2sc3ncnc(N(C)C4CCCCC4)c3c2C)ccc1OC	20.8% (inactive)
Cc1ccc(C)c(Cn2c(C(=O)O)c(CNCc3cccs3)c3ccccc32)c1	5.44% (inactive)
